Test systems include DU-145 prostate; K-562 leukemia; MALME-3M melanoma; MDA-MB-231 breast; RXF 393 renal; SF-268 CNS; SF-295 CNS; SF-539 CNS; UACC-257 melanoma; M14 melanoma; HCT-15 colon; HT29 colon; SNB-75 CNS; SNB-19 CNS; U251 CNS; PC-3 prostate; SK-MEL-5 melanoma; UACC-62 melanoma; LOX IMVI melanoma; SK-MEL-28 melanoma.
Assay in all cases: NCI-60 one-dose screen, 48 h (100 = growth as untreated, 0 = no growth, -100 = all killed)
Conditions in all cases: 10 µM unless noted

The panel holds about 83,000 compounds, 20% with a hit somewhere; the sample as a whole holds those more often.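 Negative percent growth values reflect cell death: -40 means 40% of the cells present at the start died, and -100 means all died.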 Unmarked numbers belong to inactive results. Active and inactive are the calls of the source. How the source made its calls: active means growth percent below 10; inactive means the rest.

As to `Cc1ccc(S(=O)(=O)Oc2ccc3sc4cccc(NCCN(C)C)c4c(=O)c3c2)cc1`, the growth in the assay on DU-145 prostate was -89.5% (active); in the assay with K-562 leukemia, -64.6% (active); with MALME-3M melanoma, -99.4% (active); in the assay on MDA-MB-231 breast, -96.7% (active); with RXF 393 renal, -87.4% (active); in the assay on SF-268 CNS it was -82.1% (active). Further, the growth with SF-295 CNS was -92.3% (active); with SF-539 CNS, -95.3% (active); in the assay on UACC-257 melanoma, -80.6% (active); in the assay on M14 melanoma, -84.9% (active); in the assay with HCT-15 colon it was -94.2% (active); in the assay on HT29 colon, -60.6% (active). Moreover, the growth is -92.9% (active) with SNB-75 CNS; -60% (active) in the assay with SNB-19 CNS; -78.6% (active) in the assay on U251 CNS; -86.4% (active) in the assay with PC-3 prostate; -99% (active) in the assay on SK-MEL-5 melanoma; -98.2% (active) in the assay with UACC-62 melanoma. The values for the growth with LOX IMVI melanoma and in the assay on SK-MEL-28 melanoma were -96.5% (active) and -92.4% (active), respectively.
Consider `O=C(CN1CCCCCC1)Nc1nc2ccc(NCc3ccc(Cl)cc3)cc2s1`, for which the growth in the assay on DU-145 prostate was 101%; with K-562 leukemia it was 87.9%; in the assay on MALME-3M melanoma, 98.1%; in the assay with MDA-MB-231 breast, 97.3%; with RXF 393 renal, 99.2%; in the assay on SF-268 CNS, 99.9%. Besides, the growth in the assay on SF-295 CNS is 95.9%; in the assay on SF-539 CNS, 94.8%; in the assay on UACC-257 melanoma, 100%; in the assay with M14 melanoma it was 99.3%; with HCT-15 colon, 99.2%; in the assay on HT29 colon, 95.7%. In addition, the growth in the assay with SNB-75 CNS was 94.2%; in the assay with SNB-19 CNS, 95.8%; with U251 CNS, 95.8%; in the assay with PC-3 prostate, 84.3%; in the assay on SK-MEL-5 melanoma, 98.4%; in the assay with UACC-62 melanoma it was 88.5%. Moreover, the growth in the assay with LOX IMVI melanoma is 96.7%; in the assay on SK-MEL-28 melanoma it was 104%.
As for `O=C(Nc1ccccc1O)c1ccc(CNC(=O)c2ccsc2Nc2ccnc(C(F)(F)F)c2)cc1`, the growth was 30.6% in the assay with DU-145 prostate; 9.19% (active) in the assay on K-562 leukemia; 9.89% (active) in the assay with MALME-3M melanoma; 39.1% in the assay with MDA-MB-231 breast; 0.801% (active) in the assay with RXF 393 renal; 40.2% in the assay with SF-268 CNS. Further, the growth with SF-295 CNS was 2.43% (active); in the assay on SF-539 CNS, 42.4%; with UACC-257 melanoma, 6.92% (active); in the assay with M14 melanoma it was 45.2%; in the assay with HCT-15 colon, 28%; in the assay with HT29 colon, 28.7%. The growth in the assay with SNB-75 CNS was 47.8%; with SNB-19 CNS, 52.3%; in the assay on U251 CNS, 1.39% (active); in the assay on PC-3 prostate it was 14.5%; in the assay with SK-MEL-5 melanoma, -8.81% (active); in the assay with UACC-62 melanoma, 9.79% (active). Also, the values for the growth in the assay on LOX IMVI melanoma and in the assay with SK-MEL-28 melanoma were 34.5% and 51.3%, respectively.
As for `C/C(=N\O)c1ccc(NC(=O)CSc2nnc(-c3cc(-c4ccc(S(N)(=O)=O)cc4)nc4ccccc34)n2-c2ccccc2)cc1`, the growth was 80.3% in the assay with DU-145 prostate; 43% in the assay with K-562 leukemia; 80% with MALME-3M melanoma; 74.3% in the assay with MDA-MB-231 breast; 83.9% in the assay with RXF 393 renal; 60.3% with SF-268 CNS. Besides, the growth was 92.2% with SF-295 CNS; 76.4% in the assay with SF-539 CNS; 87.3% in the assay on UACC-257 melanoma; 74.4% in the assay with M14 melanoma; 81% in the assay with HCT-15 colon; 66.2% in the assay on HT29 colon. Further, the growth with SNB-75 CNS was 24.3%; in the assay with SNB-19 CNS, 66.9%; in the assay with U251 CNS, 62.5%; with PC-3 prostate, 63.6%; with SK-MEL-5 melanoma, 54%; with UACC-62 melanoma, 62.4%. Moreover, the growth was 37.7% in the assay on LOX IMVI melanoma and 84.4% with SK-MEL-28 melanoma.
For the compound `CCN(CC)CCCOc1ccc2ncnc(Nc3ccc(Oc4cccc(C(F)(F)F)c4)c(Cl)c3)c2c1`, the growth in the assay with DU-145 prostate was 3.42% (active); in the assay on K-562 leukemia it was -28.6% (active); in the assay with MALME-3M melanoma, -76.2% (active); with MDA-MB-231 breast it was -42.2% (active); in the assay on RXF 393 renal, -64.9% (active); in the assay on SF-268 CNS, 35.1%. Moreover, the growth is -61.7% (active) in the assay on SF-295 CNS; -87.5% (active) in the assay on SF-539 CNS; -60.5% (active) with UACC-257 melanoma; -72% (active) with M14 melanoma; -33.6% (active) with HCT-15 colon; -44.6% (active) with HT29 colon. In addition, the growth was 33.9% in the assay with SNB-75 CNS; 30.9% in the assay with SNB-19 CNS; -28.6% (active) in the assay with U251 CNS; 8.76% (active) with PC-3 prostate; -100% (active) in the assay with SK-MEL-5 melanoma; -33.8% (active) in the assay with UACC-62 melanoma. Besides, the figures for the growth in the assay with LOX IMVI melanoma and with SK-MEL-28 melanoma were -100% (active) and -89.1% (active), respectively.
As for `N#C/C(=C\c1ccc([N+](=O)[O-])cc1)n1nnc2cc(F)c(F)cc21`, the growth with DU-145 prostate is 14.6%; with K-562 leukemia it was 5.08% (active); in the assay on MALME-3M melanoma, 33.1%; in the assay with MDA-MB-231 breast, 8.32% (active); with RXF 393 renal, -64.7% (active); in the assay with SF-268 CNS it was 31%. Moreover, the growth is 98.1% in the assay with SF-295 CNS; -33.7% (active) in the assay with SF-539 CNS; 77.4% with UACC-257 melanoma; 28.4% in the assay on M14 melanoma; -7.69% (active) in the assay with HCT-15 colon; 0.57% (active) with HT29 colon. Further, the growth was 46.3% in the assay on SNB-75 CNS; 69% in the assay on SNB-19 CNS; 43.5% in the assay on U251 CNS; -16% (active) with PC-3 prostate; 81.3% with SK-MEL-5 melanoma; -43.7% (active) in the assay on UACC-62 melanoma. For the same compound, the values for the growth in the assay on LOX IMVI melanoma and with SK-MEL-28 melanoma were -97.6% (active) and 101%, respectively.
Take `CCN(CC)CCCN1C(=O)c2c(c(C)c3c(oc4ccc(O)cc43)c2C)C1=O`: the growth in the assay on DU-145 prostate was -58.8% (active); in the assay on K-562 leukemia it was 3.9% (active); in the assay on MALME-3M melanoma, 87%; in the assay on MDA-MB-231 breast, -80.9% (active); in the assay with RXF 393 renal it was 61.3%; in the assay on SF-268 CNS, 66%. Further, the growth in the assay with SF-295 CNS was 109%; in the assay with SF-539 CNS, 1.71% (active); with UACC-257 melanoma, 102%; in the assay with M14 melanoma, 86.6%; in the assay with HCT-15 colon, -77.5% (active); in the assay on HT29 colon it was -40.3% (active). Also, the growth with SNB-75 CNS is 90.4%; with SNB-19 CNS, 77.4%; in the assay with U251 CNS it was 47.3%; in the assay on PC-3 prostate, 79.7%; in the assay with SK-MEL-5 melanoma, 48.4%; in the assay on UACC-62 melanoma, 96%. Moreover, the growth in the assay with LOX IMVI melanoma was -95.8% (active); with SK-MEL-28 melanoma, 81.8%.
With `CCN1C(=O)N(CC)C2C1NC(=S)N2/N=C/c1ccc(C(F)(F)F)cc1` (stereo not given), the growth was 90.5% in the assay with DU-145 prostate; 37% in the assay on K-562 leukemia; 44.1% in the assay with MALME-3M melanoma; 66.2% in the assay with MDA-MB-231 breast; 52.6% in the assay on RXF 393 renal; 77.7% with SF-268 CNS. Also, the growth in the assay with SF-295 CNS is 66.3%; in the assay with SF-539 CNS, 79.8%; in the assay on UACC-257 melanoma, 78.9%; in the assay with M14 melanoma, 53.4%; in the assay on HCT-15 colon, 39.4%; with HT29 colon, 43.6%. In addition, the growth with SNB-75 CNS was 48.5%; in the assay with SNB-19 CNS, 73.6%; in the assay with U251 CNS, 70.5%; in the assay with PC-3 prostate, 59.7%; in the assay with SK-MEL-5 melanoma, 52%; in the assay with UACC-62 melanoma it was 47.4%. In addition, the growth with LOX IMVI melanoma is 73.2%; in the assay on SK-MEL-28 melanoma, 76.3%.

For the origin of these results see PubChem BioAssay (NCI).
